Source: PubChem BioAssay (NCI)
This is part of a sample that, as a whole, favours compounds with a hit. Of some 83,000 tested, about 20% had one in any assay.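 Single-concentration screen, 48 h exposure, 96-well plates. Endpoint: percent growth. Below 10 = active.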 A number with no mark means an inactive call. The source made the active and inactive calls.

Assays:
Assay in all cases: NCI-60 one-dose screen, 48 h (100 = growth as untreated, 0 = no growth, -100 = all killed)
Details in all cases: 10 µM unless noted
[1] = tested on: NCI-H23 lung
[2] = tested on: NCI-H226 lung
[3] = tested on: NCI-H322M lung
[4] = tested on: HOP-62 NSCLC
[5] = tested on: NCI-H460 lung
[6] = tested on: HOP-92 NSCLC
[7] = tested on: NCI-H522 lung
[8] = tested on: A549/ATCC NSCLC
[9] = tested on: 786-0 renal
[10] = tested on: COLO 205 colon
[11] = tested on: DU-145 prostate
[12] = tested on: K-562 leukemia
[13] = tested on: MALME-3M melanoma
[14] = tested on: MDA-MB-231 breast
[15] = tested on: SF-268 CNS
[16] = tested on: SF-295 CNS
[17] = tested on: SF-539 CNS
[18] = tested on: M14 melanoma

CCC(=O)Nc1ccccc1C#C/C=C\C#Cc1ccccc1SC
growth [1]: 79.9% | growth [2]: 76.4% | growth [3]: 101% | growth [4]: 66.5% | growth [5]: 28.6% | growth [6]: 48.1% | growth [7]: 84.4% | growth [8]: 62.4% | growth [9]: 87.7% | growth [10]: 66.2% | growth [11]: 77.3% | growth [12]: 56% | growth [13]: 76.8% | growth [14]: 47.9% | growth [15]: 63.9% | growth [16]: 59.8% | growth [17]: 60.1% | growth [18]: 59.9%

COc1ccc(C(=O)N2CCN(C(=O)c3cc(OC)c(OC)c(OC)c3)CC2)cc1OCCCCOc1cc2c(cc1OC)C(=O)N1CCC[C@H]1C=N2
growth [1]: 82.2% | growth [2]: 105% | growth [3]: 141% | growth [4]: 105% | growth [5]: 121% | growth [6]: 70.9% | growth [7]: 102% | growth [8]: 76.8% | growth [9]: 108% | growth [10]: 107% | growth [11]: 113% | growth [12]: 116% | growth [13]: 126% | growth [14]: 82.4% | growth [15]: 126% | growth [16]: 109% | growth [17]: 98.9% | growth [18]: 115%

CCN1C(=O)N(CC)C2C1NN=c1s/c(=C3\C(=O)N(C4CCCC4)c4ccccc43)c(=O)n12 (centres undefined)
growth [1]: 20.1% | growth [2]: 99.8% | growth [3]: 53% | growth [4]: 8.41% (active) | growth [5]: -1.48% (active) | growth [6]: 28.1% | growth [7]: -5.34% (active) | growth [8]: 25.3% | growth [9]: 14.1% | growth [10]: -29.2% (active) | growth [11]: 7.65% (active) | growth [12]: 4.67% (active) | growth [13]: 57.4% | growth [14]: 19.7% | growth [15]: 43.4% | growth [16]: -6.11% (active) | growth [17]: -39.3% (active) | growth [18]: 2.66% (active)

COc1ccc(OC)c(/C=C2\Oc3cc(OCCN4CCCC4)ccc3C2=O)c1
growth [1]: 87.7% | growth [2]: 104% | growth [3]: 97.4% | growth [4]: 87.2% | growth [5]: 99.1% | growth [6]: 92.3% | growth [7]: 103% | growth [8]: 103% | growth [9]: 93.9% | growth [10]: 97.9% | growth [11]: 96.5% | growth [12]: 3.51% (active) | growth [13]: 104% | growth [14]: 84.6% | growth [15]: 93.7% | growth [16]: 101% | growth [17]: 84.7% | growth [18]: 98.4%

CCCCCC/C=C\CCCCCCCCOc1ccc(CCOP(=O)(O)OCC[N+](C)(C)C)cc1
growth [1]: 98.8% | growth [2]: 102% | growth [3]: 105% | growth [4]: 72.8% | growth [5]: 26.9% | growth [6]: 60.7% | growth [7]: 59% | growth [8]: 79% | growth [9]: 89.6% | growth [10]: 86.4% | growth [11]: 98% | growth [12]: 74.8% | growth [13]: 103% | growth [14]: 88.3% | growth [15]: 66.7% | growth [16]: 89.9% | growth [17]: 94.7% | growth [18]: 88.1%

Cc1cc(Cl)ccc1OC(C)C(=O)Nc1nnc(C2CC2)s1 (centres undefined)
growth [1]: 76.7% | growth [2]: 98.5% | growth [3]: 124% | growth [4]: 94.7% | growth [5]: 114% | growth [6]: 81.3% | growth [7]: 94.6% | growth [8]: 86.3% | growth [9]: 92.7% | growth [10]: 105% | growth [11]: 102% | growth [12]: 120% | growth [13]: 119% | growth [14]: 95.1% | growth [15]: 111% | growth [16]: 89% | growth [17]: 101% | growth [18]: 113%

CCN1C(=O)/C(=c2\sc3n(c2=O)C2C(NN=3)N(CC)C(=S)N2CC)c2ccccc21 (centres undefined)
growth [1]: 101% | growth [2]: 92.3% | growth [3]: 103% | growth [4]: 79.2% | growth [5]: 107% | growth [6]: 99.2% | growth [7]: 91.9% | growth [8]: 106% | growth [9]: 99.5% | growth [10]: 103% | growth [11]: 115% | growth [12]: 98% | growth [13]: 93.2% | growth [14]: 96.3% | growth [15]: 90.2% | growth [16]: 100% | growth [17]: 96.3% | growth [18]: 96.2%

CC(C)(C)OC(=O)N1C/C(=C\c2cccs2)C(=O)/C(=C/c2cccs2)C1
growth [1]: 96.3% | growth [2]: 93.1% | growth [3]: 94.3% | growth [4]: 89% | growth [5]: 105% | growth [6]: 82.2% | growth [7]: 79.5% | growth [8]: 86.9% | growth [9]: 81.4% | growth [10]: 117% | growth [11]: 107% | growth [12]: 75.8% | growth [13]: 95.8% | growth [14]: 101% | growth [15]: 91.8% | growth [16]: 98.9% | growth [17]: 99% | growth [18]: 98.3%
